# PubChem BioAssay (NCI)
# About 79,000 compounds went through this panel and 15% of them were active in at least one assay; those are over-represented in the sample as a whole. Values without a mark were called inactive. Active and inactive are the calls of the source. No stated cut-off is given here; in the data, active means growth inhibition above about 70%; inactive means the rest.
# Key:
# [1] = NCI Yeast Anticancer Drug Screen. Data for the rad52 strain (AID 147);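 further: 0% = growth of vehicle-treated control cultures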; conditions: S. cerevisiae rad52 mutant growth inhibition, hits give high values
# Outline: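 The repair-mutant yeast strain was incubated with compounds, then growth was read and inhibition derived relative to vehicle.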
# [2] = NCI Yeast Anticancer Drug Screen. Data for the wt1 strain (AID 149);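 further: 0% = growth of vehicle-treated wt1 cultures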; conditions: S. cerevisiae wt1 strain (SPY 50644) growth inhibition, hits give high values
# Outline: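 Using yeast strain wt1, compound-induced growth inhibition was determined against vehicle-treated cultures.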
# [3] = NCI Yeast Anticancer Drug Screen. Data for the rad50EPP+ strain (AID 151);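 further: 0% = growth of vehicle-treated control cultures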; conditions: S. cerevisiae rad50 mutant strain, hits give high values
# Outline: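 Vehicle-normalised growth inhibition; rad50EPP+ yeast strain, altered in DNA damage repair, compound-treated.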
# [4] = NCI Yeast Anticancer Drug Screen. Data for the mgt1 strain (AID 153); conditions: S. cerevisiae mgt1 mutant growth inhibition, hits give high values
# Outline: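 Vehicle-normalized growth inhibition is determined in mgt1 yeast, a strain selected for a defined alteration in DNA repair or cell cycle control.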
# [5] = NCI Yeast Anticancer Drug Screen. Data for the rad50 strain (AID 155);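 further: 0% = growth of vehicle-only cultures of the same strain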; conditions: S. cerevisiae rad50 strain growth inhibition, hits give high values
# Outline: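 Relative growth inhibition (compound vs vehicle) was measured in yeast with a defined repair-gene alteration.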
# [6] = NCI Yeast Anticancer Drug Screen. Data for the mec2-1 strain (AID 157); conditions: S. cerevisiae mec2-1 strain, hits give high values
# Outline: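 Mutant yeast (mec2-1) grown with compound; growth inhibition relative to vehicle control reported.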
# [7] = NCI Yeast Anticancer Drug Screen. Data for the rad14 strain (AID 159);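 further: 0% = growth of vehicle-treated control cultures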; conditions: S. cerevisiae rad14 strain growth inhibition, hits give high values
# Outline: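 Screen for anticancer potential: a yeast strain altered in DNA damage repair is grown with compound, and reduced growth is quantified against vehicle controls.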
# [8] = NCI Yeast Anticancer Drug Screen. Data for the sgs1 mgt1 strain (AID 161);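 further: 0% = growth of cultures given vehicle only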; conditions: S. cerevisiae sgs1 mgt1 strain, hits give high values
# Outline: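 Growth of a repair-deficient yeast mutant was monitored after compound treatment and expressed as inhibition relative to vehicle-treated cultures.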
# [9] = NCI Yeast Anticancer Drug Screen. Data for the CLN2oe strain (AID 163);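 further: 0% = growth of vehicle-only control cultures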; conditions: S. cerevisiae CLN2oe strain, hits give high values
# Outline: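 Compounds are applied to yeast harbouring a defined cell-cycle control change; reduced growth compared with vehicle-treated controls gives the value.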
# [10] = NCI Yeast Anticancer Drug Screen. Data for the cln2 rad14 strain (AID 165);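 further: 0% = growth equal to vehicle treated cultures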; conditions: S. cerevisiae cln2 rad14 strain, hits give high values
# Outline: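 Readout is yeast growth inhibition versus vehicle-treated controls, using a strain with cln2 and rad14 alterations exposed to compound.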
# [11] = NCI Yeast Anticancer Drug Screen. Data for the bub3 strain (AID 167); conditions: S. cerevisiae bub3 mutant strain, hits give high values
# Outline: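 Screening used yeast with an engineered genetic alteration affecting cell cycle control. Compound-exposed cultures were compared with vehicle cultures, and reduced growth was taken as inhibition.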
# [12] = NCI Yeast Anticancer Drug Screen. Data for the wt2 strain (AID 169);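 further: 0% = growth of vehicle-treated yeast cultures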; conditions: S. cerevisiae wt2 strain growth inhibition, hits give high values
# Outline: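 Against vehicle-treated controls, the growth of yeast exposed to each compound was compared, and the inhibition was recorded.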
# [13] = NCI Yeast Anticancer Drug Screen. Data for the mlh1 strain (AID 171);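 further: 0% = growth of vehicle-treated control cultures of the same strain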; conditions: S. cerevisiae mlh1 strain growth inhibition, hits give high values
# Outline: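 Measured: yeast growth. Reference: vehicle-treated controls. Organism: strain with a defined alteration affecting DNA damage repair or cell cycle control, treated with compound.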
# [14] = NCI Yeast Anticancer Drug Screen. Data for the sgs1 strain (AID 173);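 further: 0% = growth of vehicle-only control cultures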; conditions: S. cerevisiae sgs1 mutant, hits give high values
# Outline: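 Each compound was added to cultures of the altered yeast strain. Growth was recorded, and inhibition was derived by comparison with vehicle controls.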
# [15] = NCI Yeast Anticancer Drug Screen. Data for the mlh1 rad18 strain (AID 175); conditions: S. cerevisiae mlh1 rad18 strain growth inhibition, hits give high values
# Outline: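 Genetically defined yeast (DNA repair-deficient) exposed to compounds; growth inhibition determined relative to vehicle.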
# [16] = NCI Yeast Anticancer Drug Screen. Data for the rad18 strain (AID 177); conditions: S. cerevisiae rad18 mutant growth inhibition, hits give high values
# Outline: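 Vehicle-treated cultures served as the baseline for scoring compound-induced growth inhibition in DNA-repair-mutant yeast.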
# [17] = at 5.0 µM (retest, dose inferred, filed as 0.5)
# [18] = at 50.0 µM (retest, dose inferred, filed as 5.0)
structure (smiles),measurement,setting,value
CC(C)CC(NC(=O)C(N)C(C)C)C(=O)NC(CCCCN)C(=O)Nc1ccc(N(CCCl)CCCl)cc1 (stereo unspecified),growth inhibition,[1]; at 1.2 µM,8%
same,growth inhibition,[1]; at 3.7 µM,28%
same,growth inhibition,[1]; at 11.0 µM,32%
same,growth inhibition,[1]; at 33.0 µM,23%
same,growth inhibition,[1]; at 100.0 µM,18%
same,growth inhibition,[2]; at 1.2 µM,-16%
same,growth inhibition,[2]; at 3.7 µM,-10%
same,growth inhibition,[2]; at 11.0 µM,-15%
same,growth inhibition,[2]; at 33.0 µM,-11%
same,growth inhibition,[2]; at 100.0 µM,-18%
same,growth inhibition,[3]; at 1.2 µM,10%
same,growth inhibition,[3]; at 3.7 µM,9%
same,growth inhibition,[3]; at 11.0 µM,13%
same,growth inhibition,[3]; at 33.0 µM,7%
same,growth inhibition,[3]; at 100.0 µM,12%
same,growth inhibition,[4]; at 1.2 µM,-6%
same,growth inhibition,[4]; at 3.7 µM,-16%
same,growth inhibition,[4]; at 11.0 µM,-17%
same,growth inhibition,[4]; at 33.0 µM,-5%
same,growth inhibition,[4]; at 100.0 µM,-21%
same,growth inhibition,[5]; at 1.2 µM,8%
same,growth inhibition,[5]; at 3.7 µM,10%
same,growth inhibition,[5]; [17],38%
same,growth inhibition,[5]; at 11.0 µM,8%
same,growth inhibition,[5]; at 33.0 µM,0%
same,growth inhibition,[5]; [18],92% (active)
same,growth inhibition,[5]; at 50.0 µM,16.4%
same,growth inhibition,[5]; at 100.0 µM,2%
same,growth inhibition,[6]; at 1.2 µM,-21%
same,growth inhibition,[6]; at 3.7 µM,-17%
same,growth inhibition,[6]; [17],19%
same,growth inhibition,[6]; at 11.0 µM,-18%
same,growth inhibition,[6]; at 33.0 µM,-17%
same,growth inhibition,[6]; [18],22%
same,growth inhibition,[6]; at 50.0 µM,-7.45%
same,growth inhibition,[6]; at 100.0 µM,-16%
same,growth inhibition,[7]; at 1.2 µM,-2%
same,growth inhibition,[7]; at 3.7 µM,0%
same,growth inhibition,[7]; at 11.0 µM,-2%
same,growth inhibition,[7]; at 33.0 µM,-2%
same,growth inhibition,[7]; at 100.0 µM,-8%
same,growth inhibition,[8]; [17],21%
same,growth inhibition,[8]; [18],34%
same,growth inhibition,[8]; at 50.0 µM,-48.5%
same,growth inhibition,[9]; at 1.2 µM,-3%
same,growth inhibition,[9]; at 3.7 µM,7%
same,growth inhibition,[9]; at 11.0 µM,6%
same,growth inhibition,[9]; at 33.0 µM,1%
same,growth inhibition,[9]; at 100.0 µM,-2%
same,growth inhibition,[10]; [17],13%
same,growth inhibition,[10]; [18],25%
same,growth inhibition,[10]; at 50.0 µM,-7.1%
same,growth inhibition,[11]; at 1.2 µM,-23%
same,growth inhibition,[11]; at 3.7 µM,-16%
same,growth inhibition,[11]; [17],25%
same,growth inhibition,[11]; at 11.0 µM,-16%
same,growth inhibition,[11]; at 33.0 µM,-13%
same,growth inhibition,[11]; [18],17%
same,growth inhibition,[11]; at 50.0 µM,-28.2%
same,growth inhibition,[11]; at 100.0 µM,-25%
same,growth inhibition,[12]; at 1.2 µM,-89%
same,growth inhibition,[12]; at 3.7 µM,-88%
same,growth inhibition,[12]; at 11.0 µM,-86%
same,growth inhibition,[12]; at 33.0 µM,-74%
same,growth inhibition,[12]; at 100.0 µM,-78%
same,growth inhibition,[13]; at 1.2 µM,-1%
same,growth inhibition,[13]; at 3.7 µM,9%
same,growth inhibition,[13]; at 11.0 µM,-3%
same,growth inhibition,[13]; at 33.0 µM,-5%
same,growth inhibition,[13]; at 100.0 µM,-19%
same,growth inhibition,[14]; at 1.2 µM,-4%
same,growth inhibition,[14]; at 3.7 µM,10%
same,growth inhibition,[14]; at 11.0 µM,8%
same,growth inhibition,[14]; at 33.0 µM,-3%
same,growth inhibition,[14]; at 100.0 µM,3%
same,growth inhibition,[15]; [17],19%
same,growth inhibition,[15]; [18],37%
same,growth inhibition,[15]; at 50.0 µM,-44.7%
[N-]=[N+]=C1C(Cl)=C(Cl)C(Cl)=C1Cl,growth inhibition,[1]; at 1.2 µM,-1%
same,growth inhibition,[1]; at 3.7 µM,17%
same,growth inhibition,[1]; at 11.0 µM,63%
same,growth inhibition,[1]; at 33.0 µM,99% (active)
same,growth inhibition,[1]; at 100.0 µM,99% (active)
same,growth inhibition,[2]; at 1.2 µM,-3%
same,growth inhibition,[2]; at 3.7 µM,-2%
same,growth inhibition,[2]; at 11.0 µM,44%
same,growth inhibition,[2]; at 33.0 µM,97% (active)
same,growth inhibition,[2]; at 100.0 µM,99% (active)
same,growth inhibition,[3]; at 1.2 µM,1%
same,growth inhibition,[3]; at 3.7 µM,6%
same,growth inhibition,[3]; at 11.0 µM,32%
same,growth inhibition,[3]; at 33.0 µM,83% (active)
same,growth inhibition,[3]; at 100.0 µM,98% (active)
same,growth inhibition,[4]; at 1.2 µM,-1%
same,growth inhibition,[4]; at 3.7 µM,-1%
same,growth inhibition,[4]; at 11.0 µM,46%
same,growth inhibition,[4]; at 33.0 µM,95% (active)
same,growth inhibition,[4]; at 100.0 µM,99% (active)
same,growth inhibition,[5]; at 1.2 µM,6%
same,growth inhibition,[5]; at 3.7 µM,8%
same,growth inhibition,[5]; [17],62%
same,growth inhibition,[5]; at 11.0 µM,65%
same,growth inhibition,[5]; at 33.0 µM,99% (active)
same,growth inhibition,[5]; [18],96% (active)
same,growth inhibition,[5]; at 50.0 µM,99% (active)
same,growth inhibition,[5]; at 100.0 µM,99% (active)
same,growth inhibition,[6]; at 1.2 µM,1%
same,growth inhibition,[6]; at 3.7 µM,2%
same,growth inhibition,[6]; [17],15%
same,growth inhibition,[6]; at 11.0 µM,59%
same,growth inhibition,[6]; at 33.0 µM,99% (active)
same,growth inhibition,[6]; [18],98% (active)
same,growth inhibition,[6]; at 50.0 µM,99.5% (active)
same,growth inhibition,[6]; at 100.0 µM,99% (active)
same,growth inhibition,[7]; at 1.2 µM,1%
same,growth inhibition,[7]; at 3.7 µM,5%
same,growth inhibition,[7]; at 11.0 µM,44%
same,growth inhibition,[7]; at 33.0 µM,99% (active)
same,growth inhibition,[7]; at 100.0 µM,99% (active)
same,growth inhibition,[8]; [17],20%
same,growth inhibition,[8]; [18],95% (active)
same,growth inhibition,[8]; at 50.0 µM,99.2% (active)
same,growth inhibition,[9]; at 1.2 µM,-2%
same,growth inhibition,[9]; at 3.7 µM,2%
same,growth inhibition,[9]; at 11.0 µM,50%
same,growth inhibition,[9]; at 33.0 µM,99% (active)
same,growth inhibition,[9]; at 100.0 µM,99% (active)
same,growth inhibition,[10]; [17],-6%
same,growth inhibition,[10]; [18],97% (active)
same,growth inhibition,[10]; at 50.0 µM,98.8% (active)
same,growth inhibition,[11]; at 1.2 µM,-8%
same,growth inhibition,[11]; at 3.7 µM,1%
same,growth inhibition,[11]; [17],11%
same,growth inhibition,[11]; at 11.0 µM,62%
same,growth inhibition,[11]; at 33.0 µM,98% (active)
same,growth inhibition,[11]; [18],97% (active)
same,growth inhibition,[11]; at 50.0 µM,99% (active)
same,growth inhibition,[11]; at 100.0 µM,99% (active)
same,growth inhibition,[12]; at 1.2 µM,0%
same,growth inhibition,[12]; at 3.7 µM,0%
same,growth inhibition,[12]; at 11.0 µM,48%
same,growth inhibition,[12]; at 33.0 µM,99% (active)
same,growth inhibition,[12]; at 100.0 µM,99% (active)
same,growth inhibition,[13]; at 1.2 µM,6%
same,growth inhibition,[13]; at 3.7 µM,-1%
same,growth inhibition,[13]; at 11.0 µM,48%
same,growth inhibition,[13]; at 33.0 µM,99% (active)
same,growth inhibition,[13]; at 100.0 µM,99% (active)
same,growth inhibition,[14]; at 1.2 µM,-1%
same,growth inhibition,[14]; at 3.7 µM,19%
same,growth inhibition,[14]; at 11.0 µM,64%
same,growth inhibition,[14]; at 33.0 µM,99% (active)
same,growth inhibition,[14]; at 100.0 µM,99% (active)
same,growth inhibition,[15]; [17],33%
same,growth inhibition,[15]; [18],97% (active)
same,growth inhibition,[15]; at 50.0 µM,99.1% (active)
same,growth inhibition,[16]; at 1.2 µM,3%
same,growth inhibition,[16]; at 3.7 µM,13%
same,growth inhibition,[16]; at 11.0 µM,62%
same,growth inhibition,[16]; at 33.0 µM,98% (active)
same,growth inhibition,[16]; at 100.0 µM,99% (active)
